Data on 18 compounds can be found in PubChem BioAssay (EPA / NIEHS).

Results filed as inconclusive are left out. Activity calls are given as the source filed them. How the source made its calls: active means hit-call score of the fitted dose curve at least 0.9, where 1 is the maximum; inconclusive means response in the unintended direction; inactive means score below 0.9.

Estrogen-related receptor gamma (Homo sapiens), sequence (P62508 whole entry, looked up, the tested form may be a part): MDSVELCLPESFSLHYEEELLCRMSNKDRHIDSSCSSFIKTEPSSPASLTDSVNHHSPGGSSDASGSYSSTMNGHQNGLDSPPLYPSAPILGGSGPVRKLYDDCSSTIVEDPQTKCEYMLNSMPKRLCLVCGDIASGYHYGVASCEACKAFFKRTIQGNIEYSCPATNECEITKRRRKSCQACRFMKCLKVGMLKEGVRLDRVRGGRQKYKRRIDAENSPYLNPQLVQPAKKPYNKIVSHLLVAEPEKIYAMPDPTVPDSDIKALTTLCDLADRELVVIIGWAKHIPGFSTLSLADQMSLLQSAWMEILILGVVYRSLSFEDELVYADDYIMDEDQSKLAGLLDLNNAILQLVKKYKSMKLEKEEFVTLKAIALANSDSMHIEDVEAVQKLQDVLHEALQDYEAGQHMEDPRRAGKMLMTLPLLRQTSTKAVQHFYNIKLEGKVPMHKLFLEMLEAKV

The experiment concerns the target Estrogen-related receptor gamma (Homo sapiens) (UniProt P62508). Put plainly: ATG_ERRg_TRANS: Attagene TRANS-FACTORIAL HepG2 Assay for human Estrogen-Related Receptor gamma (ERRg) (AID 2282977).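 Further: hits increase reporter signal over DMSO so potencies reflect activators.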 Conditions: HepG2 Attagene TRANS reporter, ERRg transactivation. In outline: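 Transient HepG2 transfectants, 24 h compound exposure, GAL4-UAS reporter mRNA by RT-PCR/6-FAM labelling/capillary electrophoresis; positive direction vs DMSO.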
On to `[Co]`, for which the call was inactive. Regarding `FC(F)(F)C(F)(F)C(F)(F)C(F)(F)C(F)(F)C(F)(F)C(F)(F)Br`, the result was inactive. `CCN(Cc1cccc(S(=O)(=O)O)c1)c1ccc(C(=C2C=CC(=[N+](CC)Cc3cccc(S(=O)(=O)O)c3)C=C2)c2ccc(O)cc2S(=O)(=O)[O-])cc1`: the outcome was inactive. For the compound `C#C[C@]1(O)CC[C@H]2[C@@H]3CCc4cc(OC)ccc4[C@H]3CC[C@@]21C`, the outcome was inactive.

Regarding `O=C(O)C(F)(F)C(F)(F)C(F)(F)C(F)(F)F`, the call was inactive.

In the case of `CC/C=C\CCOC(=O)c1ccccc1`, the compound was classed as inactive.

In the case of `CCCCOc1ccc(N)cc1`, the outcome was inactive. Turning to `CC(C)c1ccccc1N`, the outcome was inactive. For the compound `CC/C=C\CCOC(C)=O`, the compound was classed as inactive. Consider `FC(F)(F)C(F)(F)C(F)(F)C(F)(F)C(F)(F)C(F)(F)CCS`, for which the outcome was inactive. To `O=C(O)C(F)(F)C(F)(F)C(F)(F)C(F)(F)C(F)(F)C(F)(F)C(F)(F)C(F)(F)C(F)(F)C(F)F` belongs “inactive”; to `c1ccc(B(c2ccccc2)c2ccccc2)cc1`, “inactive”; to `FC(F)(F)C(F)(F)C(F)(F)N(C(F)(F)C(F)(F)C(F)(F)F)C(F)(F)C(F)(F)C(F)(F)F`, “inactive”. To `O=C(O)C(F)(F)C(F)(F)C(F)(F)F` belongs “inactive”; to `OCCCC(F)(F)C(F)(F)C(F)(F)C(F)(F)C(F)(F)C(F)(F)C(F)(F)F`, “inactive”. To `FC(F)(F)C(F)(F)C(F)(F)CI` belongs “inactive”; to `Oc1ccc(Nc2ccccc2)cc1`, “inactive”. As for `O=S(=O)(OCCOC(F)(F)F)C(F)(F)F`, the result was inactive.
